We go through 39 compounds from PubChem BioAssay.

Values without a mark were called inactive. Activity calls are given as the source filed them. Rule as the data show it, unless noted: active = inhibition above about 42%; inactive = the rest.

The target in the first experiment is Nuclear receptor subfamily 5 group A member 2 (Homo sapiens) (UniProt O00482). As to the kind of experiment: NR5A2 activity suppression in reporter cells – cell-based, luminescence, confirmation (AID 651613).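 Also: HEK293T cells co-transfected with LRH-1 and StAR promoter luciferase reporter; 0% = vehicle wells and 100% = parental cells lacking receptor.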 To be noted: cell-based LRH-1 luciferase reporter, inverse agonism; at 3.6 µM; hits give high values.
Nuclear receptor subfamily 5 group A member 2 (Homo sapiens), sequence (O00482 whole entry, looked up): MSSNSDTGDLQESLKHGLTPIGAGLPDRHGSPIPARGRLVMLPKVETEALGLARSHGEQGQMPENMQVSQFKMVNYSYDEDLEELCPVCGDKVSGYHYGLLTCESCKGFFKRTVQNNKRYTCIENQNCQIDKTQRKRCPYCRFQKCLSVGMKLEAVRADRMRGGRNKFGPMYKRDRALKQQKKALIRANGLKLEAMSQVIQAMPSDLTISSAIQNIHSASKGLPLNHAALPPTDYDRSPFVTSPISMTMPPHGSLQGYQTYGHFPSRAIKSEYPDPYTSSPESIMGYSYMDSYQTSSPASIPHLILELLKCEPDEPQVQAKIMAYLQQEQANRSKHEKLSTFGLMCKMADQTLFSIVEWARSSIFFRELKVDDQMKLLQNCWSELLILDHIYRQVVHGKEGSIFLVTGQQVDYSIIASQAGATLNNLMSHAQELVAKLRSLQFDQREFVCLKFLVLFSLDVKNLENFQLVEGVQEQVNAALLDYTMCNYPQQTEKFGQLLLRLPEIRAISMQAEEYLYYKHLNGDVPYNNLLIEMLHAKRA
Turning to `O=C1C=C(NCc2ccco2)C2(CCCCC2)O1`, the inhibition is 43.1% (active).
As for `Nc1ccccc1Nc1ccncc1[N+](=O)[O-]`, the inhibition was 55.8% (active).
Still for that read-out and setting: next, `CC(C)C(=O)N1CCN(c2ccccc2NC(=O)c2ccc([N+](=O)[O-])o2)CC1`: 59.1% (active).
Same read-out and setting: next, `COc1ccc(OCCNC(=O)C2(C)CCN2Cc2ccc3ccccc3c2)cc1` (stereo not drawn): 45.2% (active); `O=C(CN1CCN(c2ncccn2)CC1)N1CCCc2c1c(=O)oc1ccc(O)cc21`: 62.6% (active); `Cc1ccc(NC(=O)CSc2nc3ncc(Br)cc3[nH]2)cc1C`: 54.5% (active).
On to `CCOc1ccc(Br)cc1C1=NN(C(C)=O)C(c2ccc([N+](=O)[O-])s2)O1` (stereo not drawn), for which the inhibition was 66.8% (active).
Same read-out and setting: next, `COc1ccc(/C=C2/CSC/C(=C/c3ccc(OC)c(OC)c3)C2=O)cc1OC`: 74.5% (active).
Still for that read-out and setting: to `Oc1cccc(Nc2nc(-c3ccccc3Cl)nc3ccccc23)c1` belongs 54.2% (active); to `N#Cc1ccccc1NC(=O)c1ccccc1OCC(=O)Nc1ccc2c(c1)oc1ccccc12`, 33.9%.
The same measure, in the same setting: next, `Cc1onc(-c2ccccc2Cl)c1-c1nc(-c2ccccn2)no1`: 67.3% (active).
Regarding `CC1Cc2ccccc2N1C1=CC(=O)CC(C)(C)C1` (stereo not drawn), the inhibition is 55.3% (active).
Same read-out and setting: to `CCOc1ccc(NC(=O)Cn2nc(-c3ccccc3Cl)n(CC)c2=S)cc1` belongs 60.4% (active); to `COc1ccc(OC)c(C2C3=C(COC3=O)Nc3cc4c(cc32)OCO4)c1` (stereo not drawn), 27.6%.
For `O=C(CSc1nc2ccccc2c(=O)n1-c1ccc(Cl)c(Cl)c1)Nc1ccc2c(c1)CCC2`, the inhibition was 49.9% (active).
The same measure, in the same setting: next, `Cc1ccc(NC(=O)CSc2nc3[nH]c(=O)cc(O)c3s2)c(Br)c1`: 56.3% (active); `CCOc1ccc(CCNC(=O)COC(=O)CCc2cc(OC)c(OC)c(OC)c2)cc1OCC`: 50.1% (active).
On to `O=C1C=C(c2ccccc2)OC2(CCCC2)O1`, for which the inhibition is 67.3% (active).
On the same count and under the same terms, to `O=C(NC1CCCCC1)c1ccc([N+](=O)[O-])o1` belongs 54.9% (active); to `COCC(C)n1c(-c2ccc3c(c2)NC(=O)CO3)csc1=Nc1ccc(OC(F)F)cc1` (stereo not drawn), 79.3% (active); to `CCOc1ccc2c(c1)sc(N)[n+]2Cc1cc(C)cc2cccnc12`, 56.2% (active).
As for `O=C(COc1ccc2ccc(=O)oc2c1)Nc1ccc(N2CCOCC2)cc1`, the inhibition is 57.3% (active).
Still for that read-out and setting: to `CC(=O)N[C@@H](Cc1c[nH]c2ccccc12)C(=O)OCC(=O)Nc1ccc2c(c1)OCO2` belongs 53.1% (active).
Same read-out and setting: to `COc1ccc(C2=Nn3c(nnc3-c3ccccc3F)SC2)cc1OC1CCOC1` (stereo not drawn) belongs 75% (active); to `COc1cc(C(=O)OCC(=O)Nc2ccc(N3CCOCC3)cc2)ccc1OCC(C)C`, 54.5% (active).
`Cn1cc(Cl)c(C(=O)OCC(=O)Nc2ccc(S(N)(=O)=O)cc2)n1`: the inhibition was 55.2% (active).
Consider `O=C(COc1cc2oc(=O)cc(-c3ccccc3)c2cc1Cl)NCCN1CCOCC1`, for which the inhibition is 40.5%.
On the same count and under the same terms, to `Cc1cc(-c2nn3c(-c4ccccc4)nnc3s2)c2ccccc2n1` belongs 38.6%; to `COc1ccc(CCNC(=O)COC(=O)C2CC2C)cc1` (stereo not drawn), 47.1% (active).
Same read-out and setting: next, `O=C1C(=C(I)I)c2ccccc2-c2ccccc21`: 10.4%; `CCOC(=O)c1cc(C#N)c(N2CCCCC2)nc1-c1ccccc1`: 53.8% (active); `CCCCCOc1ccc(NC(=O)CSc2cccc3cccnc23)cc1`: 42.7% (active).
On to `Cc1ccc(NC(=O)COC(=O)C(NS(=O)(=O)c2ccc(Cl)cc2)C(C)O)cc1C` (stereo not drawn), for which the inhibition was 61.8% (active).
Same read-out and setting: next, `Cc1ccc(N2C(=O)C(Cl)=C(N3CCN(C)CC3)C2=O)c(C)c1`: 50.3% (active); `COc1ccc(NC(=O)CSc2nnc3ccc(-c4cccnc4)nn23)cc1OC`: 42.1% (active).
Still for that read-out and setting: next, `O=[N+]([O-])c1ccc(S(=O)Cc2ccccc2)c([N+](=O)[O-])c1` (stereo not drawn): 43.5% (active); `O=C(Nc1ccc(C(=O)N2CCOCC2)cc1)c1cccc([N+](=O)[O-])c1`: 48.4% (active); `O=C(Nc1ccc2oc(-c3ccccc3F)nc2c1)c1ccc([N+](=O)[O-])o1`: 46% (active).
The same measure, in the same setting: to `CCN(Cc1ccccc1)c1ccc(/C=N/N2CCOCC2)cc1` belongs 26%.

For another experiment, the target named is Steroidogenic factor 1 (Homo sapiens) (UniProt Q13285). Put plainly: inverse agonism at SF1 nuclear receptor – cell-based, luminescence, high throughput, counter-screen for LRH-1 inverse agonist project (AID 651614; in the data active = inhibition above about 44%;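 also: cells cotransfected with StAR promoter reporter and SF1 expression vector; 0% = vehicle on cells with receptor and 100% = vehicle on cells lacking receptor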). The conditions noted are these: cell-based SF1 luciferase reporter, at 3.6 µM, hits give high values.
Steroidogenic factor 1 (Homo sapiens), sequence (Q13285 whole entry, looked up): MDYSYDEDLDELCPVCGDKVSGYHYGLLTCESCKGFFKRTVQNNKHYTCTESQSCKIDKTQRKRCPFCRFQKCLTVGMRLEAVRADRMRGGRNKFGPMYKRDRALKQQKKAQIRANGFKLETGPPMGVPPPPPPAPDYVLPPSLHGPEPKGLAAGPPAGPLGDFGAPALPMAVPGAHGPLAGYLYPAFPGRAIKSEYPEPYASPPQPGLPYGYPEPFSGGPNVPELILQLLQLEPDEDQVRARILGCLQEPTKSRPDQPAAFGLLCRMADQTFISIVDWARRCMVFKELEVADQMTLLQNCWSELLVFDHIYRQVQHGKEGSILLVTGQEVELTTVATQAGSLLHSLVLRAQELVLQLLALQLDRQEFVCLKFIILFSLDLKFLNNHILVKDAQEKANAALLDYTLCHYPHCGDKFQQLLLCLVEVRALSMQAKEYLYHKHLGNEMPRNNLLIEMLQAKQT
`O=C1C=C(NCc2ccco2)C2(CCCCC2)O1`: the inhibition was 46.6% (active).
Same read-out and setting: next, `Nc1ccccc1Nc1ccncc1[N+](=O)[O-]`: 63.3% (active); `CC(C)C(=O)N1CCN(c2ccccc2NC(=O)c2ccc([N+](=O)[O-])o2)CC1`: 42.2%.
On the same count and under the same terms, next, `COc1ccc(OCCNC(=O)C2(C)CCN2Cc2ccc3ccccc3c2)cc1` (stereo not drawn): 43.2% (active).
Same read-out and setting: to `O=C(CN1CCN(c2ncccn2)CC1)N1CCCc2c1c(=O)oc1ccc(O)cc21` belongs 53.6% (active).
Turning to `Cc1ccc(NC(=O)CSc2nc3ncc(Br)cc3[nH]2)cc1C`, the inhibition is 54.1% (active).
Regarding `CCOc1ccc(Br)cc1C1=NN(C(C)=O)C(c2ccc([N+](=O)[O-])s2)O1` (stereo not drawn), the inhibition is 63.2% (active).
Still for that read-out and setting: to `COc1ccc(/C=C2/CSC/C(=C/c3ccc(OC)c(OC)c3)C2=O)cc1OC` belongs 74.9% (active).
As for `Oc1cccc(Nc2nc(-c3ccccc3Cl)nc3ccccc23)c1`, the inhibition was 48.3% (active).
The same measure, in the same setting: next, `N#Cc1ccccc1NC(=O)c1ccccc1OCC(=O)Nc1ccc2c(c1)oc1ccccc12`: 23.9%; `Cc1onc(-c2ccccc2Cl)c1-c1nc(-c2ccccn2)no1`: 52.7% (active); `CC1Cc2ccccc2N1C1=CC(=O)CC(C)(C)C1` (stereo not drawn): 51.9% (active).
Same read-out and setting: to `CCOc1ccc(NC(=O)Cn2nc(-c3ccccc3Cl)n(CC)c2=S)cc1` belongs 54.6% (active).
As for `COc1ccc(OC)c(C2C3=C(COC3=O)Nc3cc4c(cc32)OCO4)c1` (stereo not drawn), the inhibition is 41.7%.
Take `O=C(CSc1nc2ccccc2c(=O)n1-c1ccc(Cl)c(Cl)c1)Nc1ccc2c(c1)CCC2`: the inhibition was 37.8%.
Still for that read-out and setting: next, `Cc1ccc(NC(=O)CSc2nc3[nH]c(=O)cc(O)c3s2)c(Br)c1`: 46.5% (active); `CCOc1ccc(CCNC(=O)COC(=O)CCc2cc(OC)c(OC)c(OC)c2)cc1OCC`: 47.2% (active).
In the case of `O=C1C=C(c2ccccc2)OC2(CCCC2)O1`, the inhibition was 61.2% (active).
On the same count and under the same terms, next, `O=C(NC1CCCCC1)c1ccc([N+](=O)[O-])o1`: 54.4% (active).
Still for that read-out and setting: to `COCC(C)n1c(-c2ccc3c(c2)NC(=O)CO3)csc1=Nc1ccc(OC(F)F)cc1` (stereo not drawn) belongs 69.3% (active); to `CCOc1ccc2c(c1)sc(N)[n+]2Cc1cc(C)cc2cccnc12`, 32.1%.
On the same count and under the same terms, to `O=C(COc1ccc2ccc(=O)oc2c1)Nc1ccc(N2CCOCC2)cc1` belongs 45.5% (active); to `CC(=O)N[C@@H](Cc1c[nH]c2ccccc12)C(=O)OCC(=O)Nc1ccc2c(c1)OCO2`, 56.8% (active); to `COc1ccc(C2=Nn3c(nnc3-c3ccccc3F)SC2)cc1OC1CCOC1` (stereo not drawn), 78.2% (active).
With `COc1cc(C(=O)OCC(=O)Nc2ccc(N3CCOCC3)cc2)ccc1OCC(C)C`, the inhibition was 65.5% (active).
For the compound `Cn1cc(Cl)c(C(=O)OCC(=O)Nc2ccc(S(N)(=O)=O)cc2)n1`, the inhibition was 50.4% (active).
For `O=C(COc1cc2oc(=O)cc(-c3ccccc3)c2cc1Cl)NCCN1CCOCC1`, the inhibition was 35.4%.
With `Cc1cc(-c2nn3c(-c4ccccc4)nnc3s2)c2ccccc2n1`, the inhibition was 22.6%.
On the same count and under the same terms, next, `COc1ccc(CCNC(=O)COC(=O)C2CC2C)cc1` (stereo not drawn): 48.6% (active); `O=C1C(=C(I)I)c2ccccc2-c2ccccc21`: -21.6%; `CCOC(=O)c1cc(C#N)c(N2CCCCC2)nc1-c1ccccc1`: 40.6%.
On the same count and under the same terms, next, `CCCCCOc1ccc(NC(=O)CSc2cccc3cccnc23)cc1`: 26.9%; `Cc1ccc(NC(=O)COC(=O)C(NS(=O)(=O)c2ccc(Cl)cc2)C(C)O)cc1C` (stereo not drawn): 43.2% (active).
As to `Cc1ccc(N2C(=O)C(Cl)=C(N3CCN(C)CC3)C2=O)c(C)c1`, the inhibition was 39%.
Still for that read-out and setting: to `COc1ccc(NC(=O)CSc2nnc3ccc(-c4cccnc4)nn23)cc1OC` belongs 41.9%; to `O=[N+]([O-])c1ccc(S(=O)Cc2ccccc2)c([N+](=O)[O-])c1` (stereo not drawn), 22.4%; to `O=C(Nc1ccc(C(=O)N2CCOCC2)cc1)c1cccc([N+](=O)[O-])c1`, 41.9%.
The same measure, in the same setting: to `O=C(Nc1ccc2oc(-c3ccccc3F)nc2c1)c1ccc([N+](=O)[O-])o1` belongs 56% (active); to `CCN(Cc1ccccc1)c1ccc(/C=N/N2CCOCC2)cc1`, 34.2%.
